Reference: PubChem BioAssay AID1159580 (chemical genetic matrix, 2015)
The campaign covered roughly 5,500 compounds. About 2,000 (36%) were called active. Not shown: some 18% with an inconclusive outcome. The list shows a part of the results. A number with no mark means an inactive call. Cut-off read from the data, not from the text of the source: active = normalized growth mostly below about 0.91 (no sharp cut-off); inconclusive = no clear call, values can overlap the other calls; inactive = mostly above about 0.92.

Experiment: chemical genetic growth profiling, strain panel (AID 1159580);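 note: tested at 20 µM; growth read once vehicle control cultures reached saturation at 30 °C; 1 = growth at the plate median or of vehicle wells; lower values mean less growth of the strain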
Conditions: S. cerevisiae deletion strains, growth OD

COc1ccc(-c2c(OC)c3c(OC)c4c(cc3oc2=O)OC(C)(C)C=C4)cc1
normalized growth (locus YBR021W, strain FUR4, active compounds read low): 1.08 | normalized growth (locus YBR229C, strain ROT2, active compounds read low): 1.03 | normalized growth (locus YCL029C, strain bik1, active compounds read low): 0.974 | normalized growth (locus YDL035C, strain GPR1, active compounds read low): 1.09 | normalized growth (locus YDL074C, strain BRE1, active compounds read low): 1.18 | normalized growth (locus YDL101C, strain DUN1, active compounds read low): 0.99 | normalized growth (locus YDL185W, strain tfp1, active compounds read low): 0.988 | normalized growth (locus YDL192W, strain arf1, active compounds read low): 1.08 | normalized growth (locus YDR101C, strain arx1, active compounds read low): 1.07 | normalized growth (locus YDR162C, strain NBP2, active compounds read low): 1.06 | normalized growth (locus YDR318W, strain mcm21, active compounds read low): 1 | normalized growth (locus YDR388W, active compounds read low): 0.983 | normalized growth (locus YDR502C, strain sam2, active compounds read low): 1.05 | normalized growth (locus YEL061C, strain CIN8, active compounds read low): 1.02 | normalized growth (locus YER110C, active compounds read low): 0.973 | normalized growth (locus YER155C, strain BEM2, active compounds read low): 1.01 | normalized growth (locus YER167W, strain BCK2, active compounds read low): 1.01 | normalized growth (locus YGL078C, strain dbp3, active compounds read low): 1.02 | normalized growth (locus YGL086W, strain mad1, active compounds read low): 1.05 | normalized growth (locus YGL248W, strain PDE1, active compounds read low): 1.07 | normalized growth (locus YGR135W, strain pre9, active compounds read low): 1.02 | normalized growth (locus YGR252W, strain gcn5, active compounds read low): 1.21 | normalized growth (locus YHR030C, strain SLT2, active compounds read low): 1 | normalized growth (locus YHR079C, strain IRE1 (second series), active compounds read low): 0.991 | normalized growth (locus YHR094C, strain hxt1, active compounds read low): 1 | normalized growth (locus YHR129C, strain ARP1, active compounds read low): 1.02 | normalized growth (locus YHR200W, strain rpn10, active compounds read low): 1.04 | normalized growth (locus YIL066C, strain RNR3, active compounds read low): 1.01 | normalized growth (locus YIL073C, strain SPO22, active compounds read low): 1.12 | normalized growth (locus YIL125W, strain kgd1, active compounds read low): 1.02 | normalized growth (locus YIR030C, strain dcg1, active compounds read low): 1.01 | normalized growth (locus YJL095W, strain BCK1, active compounds read low): 1.08 | normalized growth (locus YJL134W, strain LCB3, active compounds read low): 0.991 | normalized growth (locus YJL168C, strain set2, active compounds read low): 1 | normalized growth (locus YJL187C, strain SWE1 (second series), active compounds read low): 1 | normalized growth (locus YJR075W, strain HOC1, active compounds read low): 1 | normalized growth (locus YKL009W, strain mrt4, active compounds read low): 1.03 | normalized growth (locus YKL068W, active compounds read low): 1.03 | normalized growth (locus YKL085W, strain MDH1 (second series), active compounds read low): 1.04 | normalized growth (locus YKL085W, strain MDH1, active compounds read low): 1.04 | normalized growth (locus YKL190W, strain CNB1, active compounds read low): 0.988 | normalized growth (locus YKR001C, strain vps1, active compounds read low): 1.09 | normalized growth (locus YLR039C, strain RIC1, active compounds read low): 1.22 | normalized growth (locus YLR058C, strain SHM2, active compounds read low): 1.01 | normalized growth (locus YLR102C, strain apc9, active compounds read low): 0.972 | normalized growth (locus YLR268W, strain sec22, active compounds read low): 1.04 | normalized growth (locus YLR330W, strain CHS5, active compounds read low): 1.03 | normalized growth (locus YLR342W, strain FKS1 (second series), active compounds read low): 1.03 | normalized growth (locus YLR371W, strain rom2, active compounds read low): 0.992 | normalized growth (locus YML016C, strain PPZ1, active compounds read low): 1.01 | normalized growth (locus YML032C, strain rad52, active compounds read low): 0.987 | normalized growth (locus YML124C, strain tub3, active compounds read low): 1.03 | normalized growth (locus YMR078C, strain ctf18, active compounds read low): 0.993 | normalized growth (locus YMR223W, strain ubp8, active compounds read low): 1.02 | normalized growth (locus YMR307W, strain GAS1, active compounds read low): 1.32 | normalized growth (locus YNL067W, strain RPL9B, active compounds read low): 1 | normalized growth (locus YNL153C, strain GIM3, active compounds read low): 1.01 | normalized growth (locus YNL233W, strain BNI4, active compounds read low): 1.05 | normalized growth (locus YNL250W, strain rad50, active compounds read low): 0.999 | normalized growth (locus YNL271C, strain bni1, active compounds read low): 1.03 | normalized growth (locus YNL298W, strain CLA4, active compounds read low): 1.03 | normalized growth (locus YNL307C, strain MCK1, active compounds read low): 0.967 | normalized growth (locus YNR052C, strain pop2, active compounds read low): 1.02 | normalized growth (locus YOL006C, strain TOP1, active compounds read low): 1.54 [resistant] (active) | normalized growth (locus YOL012C, strain htz1): 1.03 | normalized growth (locus YOL147C, strain pex11, active compounds read low): 0.997 | normalized growth (locus YOR061W, strain CKA2, active compounds read low): 1.02 | normalized growth (locus YOR069W, strain VPS5, active compounds read low): 0.993 | normalized growth (locus YOR136W, strain idh2, active compounds read low): 1 | normalized growth (locus YOR144C, strain elg1, active compounds read low): 1.03 | normalized growth (locus YOR184W, strain ser1, active compounds read low): 1.11 | normalized growth (locus YOR316C, strain cot1, active compounds read low): 0.975 | normalized growth (locus YPL055C, strain LGE1, active compounds read low): 1.16 | normalized growth (locus YPR119W, strain clb2, active compounds read low): 0.978 | normalized growth (locus YPR141C, strain kar3, active compounds read low): 1.03 | normalized growth (locus YPR163C, strain tif3, active compounds read low): 1 | normalized growth (locus YPR167C, strain met16, active compounds read low): 1.01 | normalized growth (strain wtn01, active compounds read low): 1.07
